Experimental findings from PubChem BioAssay (EPA / NIEHS) are described below.

Usually AC50 stands for the concentration giving half of the maximal activity seen.

Inconclusive results are not listed. The source made the active and inactive calls. Rule for the calls, unless noted: active = hit-call score of the fitted dose curve at least 0.9, where 1 is the maximum; inconclusive = response in the unintended direction; inactive = score below 0.9.

For experiment [1], the target named is Hepatocyte nuclear factor 3-beta (Homo sapiens) (UniProt Q9Y261). The experiment is described as follows: ATG_FoxA2_CIS: Attagene CIS-FACTORIAL HepG2 Assay for human Forkhead box A2 (FOXA2) (AID 2282942; active = hit-call score of the fitted dose curve at least 0.9, where 1 is the maximum; inactive = score below 0.9). To be noted: HepG2 cis-reporter transcription factor activity, 24 h; actives raise or lower the signal. A digest of the protocol:
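Endogenous transcription factor activity was read in HepG2 cells carrying transiently transfected cis-promoter reporter units. After 24 h dosing, reporter mRNA was quantified by RT-PCR and capillary electrophoresis, and values fitted bidirectionally versus DMSO.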

Experiment [2] can be described thus: ATG_FoxO_CIS: Attagene CIS-FACTORIAL HepG2 Assay for human Forkhead box O (FoxO) (AID 2282943; active = hit-call score of the fitted dose curve at least 0.9, where 1 is the maximum; inactive = score below 0.9). To be noted: HepG2 Attagene cis-reporter, FoxO element, mRNA; actives raise or lower the signal. An outline of the steps:
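Read-out: fluorescence of 6-FAM-labelled reporter cDNA fragments resolved by capillary electrophoresis. Transiently transfected HepG2 cells were dosed for 24 h; activity fitted in both directions relative to DMSO controls.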

Experiment [3] in a line: ATG_PBREM_CIS: Attagene CIS-FACTORIAL HepG2 Assay for human Phenobarbital-responsive Enhancer Module (PBREM) (AID 2282955; active = hit-call score of the fitted dose curve at least 0.9, where 1 is the maximum; inactive = score below 0.9). To be noted: HepG2 PBREM cis-reporter, Attagene multiplexed transcription; actives raise or lower the signal. An outline of the steps:
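Fluorescence of labelled reporter cDNA fragments, resolved by capillary electrophoresis, gives mRNA induction in transfected HepG2 cells treated for 24 h; DMSO serves as negative control and baseline.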

Experiment [4] in a line: ATG_RORE_CIS: Attagene CIS-FACTORIAL HepG2 Assay for human RAR-related Orphan Receptor Element (RORE) (AID 2282959; active = hit-call score of the fitted dose curve at least 0.9, where 1 is the maximum; inactive = score below 0.9). To be noted: HepG2 Attagene cis-factorial RORE reporter, mRNA; actives raise or lower the signal. An outline of the steps:
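Cells were HepG2 carrying transfected cis-regulated reporter constructs, dosed for 24 hours. Total RNA was reverse-transcribed and reporter cDNA amplified, fluorescently labeled and sized by capillary electrophoresis. Activity was fitted bidirectionally relative to DMSO.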

Experiment [5] in a line: ATG_SREBP_CIS: Attagene CIS-FACTORIAL HepG2 Assay for human Sterol Regulatory Element Binding (SREBP) (AID 2282962; active = hit-call score of the fitted dose curve at least 0.9, where 1 is the maximum; inactive = score below 0.9). To be noted: HepG2 Attagene cis-factorial SREBP reporter, mRNA; actives raise or lower the signal. A digest of the protocol: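 Readout: fluorescent reporter-transcript peaks resolved by capillary electrophoresis after RT-PCR. Cells were human HepG2 carrying transfected cis-promoter reporter constructs, dosed for 24 h. Gain or loss of signal was fitted against DMSO controls.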

Experiment [6] in a line: ATG_M_32_TRANS: Attagene TRANS-FACTORIAL HepG2 Assay for M32 Transcription Factor (Internal Marker) (AID 2282984).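 Note: transcript level of a background control reporter unit measured by RT-PCR and capillary electrophoresis.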 To be noted: HepG2 Attagene TRANS M32 internal marker reporter. An outline of the steps: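 Read-out: fluorescent reporter cDNA fragments resolved by capillary electrophoresis after RT-PCR of total RNA. Transfected HepG2 cells were exposed to chemical for 24 h. Activity scored in the positive direction relative to DMSO.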

Experiment [7] can be described thus: ATG_NFI_CIS: Attagene CIS-FACTORIAL HepG2 Assay for human Nuclear Factor I (NFI) (AID 2282989; active = hit-call score of the fitted dose curve at least 0.9, where 1 is the maximum; inactive = score below 0.9). To be noted: HepG2 cis-regulatory reporter, NFI response element transcription; actives raise or lower the signal. An outline of the steps:
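Reporter transcripts were measured by RT-PCR with fluorescent primer extension and capillary electrophoresis 24 h post-treatment. HepG2 cells carried transiently transfected cis-regulated reporter constructs reporting endogenous factor activity; gain or loss fitted against DMSO baseline.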

Experiment [8] in a line: ATG_NF_kB_CIS: Attagene CIS-FACTORIAL HepG2 Assay for human Nuclear Factor Kappa B (NF-kB) (AID 2282991; active = hit-call score of the fitted dose curve at least 0.9, where 1 is the maximum; inactive = score below 0.9). To be noted: HepG2 Attagene cis-factorial NF-kB reporter mRNA; actives raise or lower the signal. An outline of the steps: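 Endogenous transcription factor activity in HepG2 was captured via cis-regulated reporter constructs; after 24 h dosing, reporter mRNA was reverse-transcribed, amplified, fluorescently labelled and sized by capillary electrophoresis, with activity fitted bidirectionally relative to DMSO.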

For experiment [9], the target named is Retinoic acid receptor alpha (Homo sapiens) (UniProt P10276). Briefly: ATG_DR5_RAR_CIS: Attagene CIS-FACTORIAL HepG2 Assay for human Retinoic Acid Receptor Alpha (RARE), DR5 submotif (AID 2282934; active = hit-call score of the fitted dose curve at least 0.9, where 1 is the maximum; inactive = score below 0.9). To be noted: HepG2 Attagene cis-factorial RARE DR5 reporter, mRNA; actives raise or lower the signal. A digest of the protocol: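 Read-out: DR5-driven reporter transcript measured by RT-PCR, 6-FAM primer extension, HpaI digest and capillary electrophoresis. Human HepG2 liver cells carry transiently transfected cis-element reporter constructs; dosing lasts 24 h. Gain or loss of signal fitted against DMSO baseline.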

Experiment [10] in a line: ATG_GRE_CIS: Attagene CIS-FACTORIAL HepG2 Assay for human Glucocorticoid Response Elements (GRE) (AID 2282947; active = hit-call score of the fitted dose curve at least 0.9, where 1 is the maximum; inactive = score below 0.9). To be noted: HepG2 GRE cis-reporter, Attagene multiplex mRNA; actives raise or lower the signal. An outline of the steps:
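Read-out: fluorescent reporter-transcript fragments separated by capillary electrophoresis after RT-PCR. Transiently transfected HepG2 cells carrying cis-element-driven reporter units were dosed for 24 h; gain or loss of signal fitted against DMSO control.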

Experiment [11] concerns the target human Retinoid X Receptor beta (RXRb), RXRB (gene 6257) (UniProt P28702). The experiment is described as follows: ATG_RXRb_TRANS: Attagene TRANS-FACTORIAL HepG2 Assay for human Retinoid X Receptor beta (RXRb) (AID 2283013). A digest of the protocol: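 After a 24 h incubation with test chemical, transfected HepG2 cells carrying NR-Gal4 fusions and GAL4-UAS reporter transcription units yield RNA whose reporter cDNA is FAM-labelled, HpaI-cut and sized by capillary electrophoresis; increases over DMSO are scored.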

In experiment [12] the target is Cellular tumor antigen p53 (Homo sapiens) (UniProt P04637). Briefly: TOX21_p53_BLA_p2_ratio: Tox21 HCT-116 p53 Agonism Beta-lactamase Assay, Ratio, Phase 2 (AID 2283592). An outline of the steps: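 DMSO-normalized, positive-direction endpoint derived from the 460 nm/530 nm FRET ratio in HCT116 p53 beta-lactamase reporter cells exposed 16 h at 37C and loaded with CCF4-AM for 2 h.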

Experiment [13] in a line: TOX21_p53_BLA_p3_viability: Viability Assessment in the Tox21 HCT-116 p53 Agonism Beta-lactamase Assay, Phase 3 (AID 2283593).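 Note: cells exposed to compound for 16 h before reading.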 A digest of the protocol: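 HCT116 cells, 4000/well, dosed 5 h after plating by pin transfer (217-fold dilution from DMSO stock) and incubated 16 h at 37C, 5% CO2. Viability read as ATP luminescence with CellTiter-Glo after 30 min at room temperature.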

Experiment [14] concerns the target Cellular tumor antigen p53 (Homo sapiens) (UniProt P04637). The experiment is described as follows: TOX21_p53_BLA_p3_ratio: Tox21 HCT-116 p53 Agonism Beta-lactamase Assay, Ratio, Phase 3 (AID 2283596). An outline of the steps:
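Cells were seeded at 4000/well, rested 5 h at 37C, then dosed with DMSO compound solutions (217-fold dilution) for 16 h. CCF4-AM substrate was loaded for 2 h at room temperature, and the 460/530 nm emission ratio was fitted for gain of signal versus DMSO.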

Experiment [15] has the same target. Briefly: TOX21_p53_BLA_p5_ratio: Tox21 HCT-116 p53 Agonism Beta-lactamase Assay, Ratio, Phase 5 (AID 2283599). A digest of the protocol:
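HCT-116 p53-bla cells (4000/well) plated 5 h, dosed with compound (217-fold DMSO dilution) for 16 h at 37 C; CCF4-AM substrate 2 h at room temperature. Activity is the 460/530 nm emission ratio (405 nm excitation), fitted in gain-of-signal direction versus DMSO.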

Experiment [16] deals with Hepatocyte nuclear factor 4-alpha (Homo sapiens) (UniProt P41235). Briefly: ATG_HNF4a_TRANS: Attagene TRANS-FACTORIAL HepG2 Assay for human Hepatocyte Nuclear Factor 4 alpha (HNF4a) (AID 2282982). To be noted: HepG2 HNF4a transactivation reporter, mRNA readout. A digest of the protocol:
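Transient MRTU transfection of HepG2, 24 h dosing. Readout: reporter mRNA via RT-PCR + capillary electrophoresis, fluorescence; activity fit upward relative to DMSO control.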

Experiment [17] concerns the target human Peroxisome Proliferator-activated Receptor alpha (PPARa), PPARA (gene 5465) (UniProt Q07869). Briefly: ATG_PPARa_TRANS: Attagene TRANS-FACTORIAL HepG2 Assay for human Peroxisome Proliferator-activated Receptor alpha (PPARa) (AID 2283001).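 For AC50: potency for gain of reporter signal over DMSO so agonist or activator.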 An outline of the steps: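 Transient HepG2 transfection, GAL4-UAS reporters, NR-Gal4 chimeras; 24 h compound exposure. Readout: reporter transcripts by RT-PCR, 6-FAM primer extension, HpaI digest, capillary electrophoresis. Positive direction vs DMSO baseline.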

Experiment [18] can be described thus: TOX21_p53_BLA_p2_viability: Viability Assessment in the Tox21 HCT-116 p53 Agonism Beta-lactamase Assay, Phase 2 (AID 2283591).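 Note: compound exposure lasted 16 h at 37 °C; actives lower the ATP signal meaning cytotoxicity.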 A digest of the protocol:
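HCT116 p53-bla cells, 4000/well, dosed after 5 h plating (217-fold dilution of DMSO stocks) and incubated 16 h at 37C. Viability taken as cellular ATP by CellTiter-Glo luminescence after 30 min RT; signal loss marks cytotoxicity.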

Experiment [19] in a line: TOX21_p53_BLA_p5_viability: Viability Assessment in the Tox21 HCT-116 p53 Agonism Beta-lactamase Assay, Phase 5 (AID 2283600). An outline of the steps:
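Here cell health was gauged by ATP levels in wells holding 4000 cells, each treated 16 h with DMSO-delivered compounds at 217-fold dilution; reduced luminescence marked toxicity.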

Experiment [20] addresses Cellular tumor antigen p53 (Homo sapiens) (UniProt P04637). Briefly: TOX21_p53_BLA_p4_ratio: Tox21 HCT-116 p53 Agonism Beta-lactamase Assay, Ratio, Phase 4 (AID 2283601). An outline of the steps:
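HCT-116 p53 beta-lactamase reporter cells (4000/well) preincubated 5 h, then compound (217-fold dilution of DMSO stock) for 16 h at 37C. CCF4-AM substrate added 2 h at room temperature; 460/530 nm emission ratio fitted upward versus DMSO.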

Sequence of Retinoic acid receptor alpha (Homo sapiens) (P10276 whole entry, looked up): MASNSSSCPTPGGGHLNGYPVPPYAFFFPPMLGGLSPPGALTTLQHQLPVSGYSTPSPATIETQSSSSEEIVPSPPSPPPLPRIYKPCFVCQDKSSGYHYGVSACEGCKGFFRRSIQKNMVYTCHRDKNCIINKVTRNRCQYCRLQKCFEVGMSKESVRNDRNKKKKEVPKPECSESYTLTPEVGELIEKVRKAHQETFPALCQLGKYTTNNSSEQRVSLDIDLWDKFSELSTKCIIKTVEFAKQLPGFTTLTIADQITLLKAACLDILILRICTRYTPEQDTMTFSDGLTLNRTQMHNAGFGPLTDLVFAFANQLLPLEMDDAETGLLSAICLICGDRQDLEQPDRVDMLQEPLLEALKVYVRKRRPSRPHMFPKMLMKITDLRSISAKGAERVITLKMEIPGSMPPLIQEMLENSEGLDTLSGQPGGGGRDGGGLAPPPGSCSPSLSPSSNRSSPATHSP
Sequence of Cellular tumor antigen p53 (Homo sapiens) (P04637 whole entry, looked up): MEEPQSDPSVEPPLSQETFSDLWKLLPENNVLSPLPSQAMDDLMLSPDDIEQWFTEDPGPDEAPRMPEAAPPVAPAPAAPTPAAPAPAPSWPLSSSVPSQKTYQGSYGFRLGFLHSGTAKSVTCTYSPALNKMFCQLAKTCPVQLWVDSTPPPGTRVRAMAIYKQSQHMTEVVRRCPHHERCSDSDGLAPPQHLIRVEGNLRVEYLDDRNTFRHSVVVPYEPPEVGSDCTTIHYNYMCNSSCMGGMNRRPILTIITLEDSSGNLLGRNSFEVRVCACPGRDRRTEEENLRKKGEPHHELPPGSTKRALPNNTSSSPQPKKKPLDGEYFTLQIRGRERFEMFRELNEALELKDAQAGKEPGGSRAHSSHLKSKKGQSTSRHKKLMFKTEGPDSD
Sequence of human Retinoid X Receptor beta (RXRb), RXRB (gene 6257) (P28702 whole entry, looked up, the tested form may be a part): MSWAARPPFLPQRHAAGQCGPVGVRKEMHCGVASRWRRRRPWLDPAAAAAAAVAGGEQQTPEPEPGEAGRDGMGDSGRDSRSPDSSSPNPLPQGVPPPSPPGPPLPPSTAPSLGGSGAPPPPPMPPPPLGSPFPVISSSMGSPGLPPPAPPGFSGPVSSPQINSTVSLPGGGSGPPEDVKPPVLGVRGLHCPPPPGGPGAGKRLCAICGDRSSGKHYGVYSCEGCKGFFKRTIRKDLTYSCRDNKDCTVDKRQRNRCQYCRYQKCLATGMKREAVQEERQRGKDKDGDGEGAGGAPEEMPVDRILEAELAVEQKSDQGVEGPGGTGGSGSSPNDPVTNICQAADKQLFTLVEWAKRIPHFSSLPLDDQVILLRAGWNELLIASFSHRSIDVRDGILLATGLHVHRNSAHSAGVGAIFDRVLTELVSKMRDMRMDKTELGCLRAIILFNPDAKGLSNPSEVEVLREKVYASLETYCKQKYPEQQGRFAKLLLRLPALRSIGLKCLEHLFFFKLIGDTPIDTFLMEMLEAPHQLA
Sequence of Hepatocyte nuclear factor 4-alpha (Homo sapiens) (P41235 whole entry, looked up): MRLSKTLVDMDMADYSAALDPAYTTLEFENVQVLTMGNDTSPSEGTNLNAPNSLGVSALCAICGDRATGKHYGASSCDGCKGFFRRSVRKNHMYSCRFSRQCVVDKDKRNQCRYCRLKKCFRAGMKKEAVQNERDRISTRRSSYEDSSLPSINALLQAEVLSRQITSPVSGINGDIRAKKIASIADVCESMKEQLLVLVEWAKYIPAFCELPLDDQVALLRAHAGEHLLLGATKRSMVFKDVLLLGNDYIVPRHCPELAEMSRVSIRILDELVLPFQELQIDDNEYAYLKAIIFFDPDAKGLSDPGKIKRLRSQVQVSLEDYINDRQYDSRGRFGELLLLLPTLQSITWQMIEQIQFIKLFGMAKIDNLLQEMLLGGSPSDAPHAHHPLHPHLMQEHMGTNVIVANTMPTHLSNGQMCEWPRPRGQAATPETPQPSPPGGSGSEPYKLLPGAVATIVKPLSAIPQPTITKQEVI
Sequence of human Peroxisome Proliferator-activated Receptor alpha (PPARa), PPARA (gene 5465) (Q07869 whole entry, looked up, the tested form may be a part): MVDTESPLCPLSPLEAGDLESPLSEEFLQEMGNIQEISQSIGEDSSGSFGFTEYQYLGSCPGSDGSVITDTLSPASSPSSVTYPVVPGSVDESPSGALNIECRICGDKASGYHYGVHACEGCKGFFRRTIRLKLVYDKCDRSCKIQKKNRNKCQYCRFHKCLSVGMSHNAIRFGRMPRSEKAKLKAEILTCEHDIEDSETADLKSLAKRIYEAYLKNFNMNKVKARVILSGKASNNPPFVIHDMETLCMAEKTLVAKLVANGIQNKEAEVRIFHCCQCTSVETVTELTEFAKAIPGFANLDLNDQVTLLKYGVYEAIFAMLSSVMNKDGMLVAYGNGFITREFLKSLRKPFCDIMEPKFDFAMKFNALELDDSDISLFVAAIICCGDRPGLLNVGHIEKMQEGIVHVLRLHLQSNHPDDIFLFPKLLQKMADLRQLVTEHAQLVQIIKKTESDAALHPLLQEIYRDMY
Sequence of Hepatocyte nuclear factor 3-beta (Homo sapiens) (Q9Y261 whole entry, looked up): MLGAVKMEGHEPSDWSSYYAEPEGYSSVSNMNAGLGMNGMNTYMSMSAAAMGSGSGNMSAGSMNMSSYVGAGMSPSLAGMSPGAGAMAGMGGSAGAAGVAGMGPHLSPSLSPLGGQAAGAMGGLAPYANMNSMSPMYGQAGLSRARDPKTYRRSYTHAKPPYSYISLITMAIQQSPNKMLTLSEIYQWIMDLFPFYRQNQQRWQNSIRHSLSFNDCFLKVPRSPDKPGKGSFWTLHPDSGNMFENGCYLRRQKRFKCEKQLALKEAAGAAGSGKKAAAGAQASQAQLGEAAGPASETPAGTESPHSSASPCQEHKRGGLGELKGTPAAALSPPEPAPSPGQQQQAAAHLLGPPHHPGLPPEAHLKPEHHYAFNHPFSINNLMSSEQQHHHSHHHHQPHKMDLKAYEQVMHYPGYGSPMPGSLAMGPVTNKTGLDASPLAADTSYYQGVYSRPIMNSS

Turning to `Cc1cccnc1`, the call in [1], in experiment [2], in [3], in experiment [4], in experiment [5] and in experiment [6] was inactive. Also, the compound was classed as inactive in experiment [7] and in experiment [8].
For `O=C1CCCCCCCCCCCCCC1`, the compound was classed as inactive in experiment [9], in experiment [10], in experiment [3], in experiment [4], in experiment [6] and in experiment [7]. For the same compound, the outcome in experiment [8], in [12], in [13], in experiment [14] and in experiment [15] was inactive. The AC50 in experiment [11] is 13 µM (active).
For the compound `C1=CCC=C1`, the compound was classed as inactive in experiment [1], in [2], in experiment [4], in [5], in experiment [16] and in experiment [6]. The call in experiment [17] and in [11] was inactive.
For the compound `Cc1cc(C)c(S(=O)(=O)O)cc1N=Nc1cc(S(=O)(=O)O)c2ccccc2c1O`, the compound was called inactive in experiment [1], in [3], in experiment [16], in experiment [6], in [7] and in experiment [17]. Also, the compound was called inactive in experiment [11], in [18], in experiment [12], in [13], in [14] and in experiment [19]. The outcome in [20] was inactive.
For `F[B-](F)(F)F`, the compound was classed as inactive in [1], in experiment [2], in [4], in experiment [5], in [16] and in experiment [6].
Turning to `CCCCCCCCCCCCCC`, the compound was called inactive in experiment [2], in experiment [3], in experiment [4], in [5], in experiment [6] and in experiment [8]. Also, the compound was called inactive in experiment [11], in experiment [18], in [14], in experiment [15] and in experiment [20].
Turning to `Oc1ccc(Cl)cc1C1CCCC1`, the result in experiment [9], in experiment [3], in experiment [4], in experiment [16], in experiment [6] and in experiment [8] was inactive. Moreover, the outcome in experiment [18], in experiment [12], in experiment [13], in experiment [14], in experiment [15] and in experiment [19] was inactive. The AC50 in [2] is 61.3 µM (active); in [5] it was 25.6 µM (active); in [17] it was 39.1 µM (active); in experiment [11], 3.12 µM (active); in experiment [20] it was 55.6 µM (active).
For `CCCC(=O)OC/C=C(\C)CCC=C(C)C`, the call in experiment [9], in experiment [2], in experiment [10], in [3], in [4] and in [5] was inactive. Moreover, the result in experiment [16], in experiment [6], in [7], in experiment [8], in experiment [17] and in experiment [11] was inactive.
Take `CCCC(=O)OC`: the compound was called inactive in experiment [9], in [1], in experiment [2], in experiment [10], in experiment [4] and in [5]. For the same compound, the call in experiment [7], in [17], in [12], in experiment [13], in experiment [14] and in experiment [15] was inactive.
For the compound `COc1ccccc1OCC(O)CO` (configuration not stated), the compound was called inactive in experiment [1], in experiment [2], in experiment [4], in [5], in experiment [16] and in experiment [6]. Further, the result in experiment [7], in experiment [8], in experiment [17], in [11], in experiment [18] and in experiment [12] was inactive. For the same compound, the outcome in [14], in experiment [15], in [19] and in experiment [20] was inactive.
Consider `C[C@H]1C[C@H]2[C@@H]3CCC4=CC(=O)C=C[C@]4(C)[C@@]3(F)[C@@H](O)C[C@]2(C)[C@@]1(O)C(=O)CO`, for which the compound was called inactive in experiment [2], in experiment [3], in experiment [5], in experiment [8], in experiment [17] and in [11]. In addition, the compound was called inactive in experiment [18], in experiment [12], in experiment [13], in experiment [14], in experiment [19] and in [20].
